# Source: PubChem BioAssay
# Records with an inconclusive call do not appear. The source made the active and inactive calls. Unless noted, no cut-off is given here; in the data, nearly all actives have AC50 up to about 26 µM.
# Experiments:
# [1] = growth inhibition of DIPG glioma cells, dose response, cell-based, SU-DIPG-XVII, MIPE5.0, CellTiter-Glo, qHTS (AID 1347060); details: SU-DIPG-XVII viability, CellTiter-Glo ATP luminescence;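 for AC50: cells exposed to compound for 48 hours before viability readout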
# [2] = growth inhibition of DIPG glioma cells, dose response, cell-based, SU-DIPG-XIII, MIPE5.0, CellTiter-Glo, qHTS (AID 1347064; cut-off not given, nearly all actives have AC50 up to about 23 µM;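 for AC50: cells exposed to compound for 48 hours before the viability read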); details: SU-DIPG-XIII viability, CellTiter-Glo ATP luminescence
# [3] = viability loss in pontine glioma line – cell-based, SU-DIPG-XXV, MIPE5.0, CellTiter-Glo, qHTS, dose response (AID 1347065); details: CellTiter-Glo ATP luminescence;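 note: cells exposed to compound for 48 hours before ATP readout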
# [4] = JHH-DIPG-1 glioma cell viability, MIPE5.0 library, CellTiter-Glo luminescence, qHTS (AID 1347067); details: JHH-DIPG-1 glioma viability, CellTiter-Glo ATP luminescence;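 note: cells exposed to compound for 48 hours before readout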
# [5] = SU-DIPG-XXV glioma cell viability, MIPE5.0 library, qHTS (AID 1347068; cut-off not given, nearly all actives have IC50 up to about 30 µM;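 for IC50: cells exposed to compound for 48 hours before viability readout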)
Structure (SMILES),AC50 [1],AC50 [2],AC50 [3],AC50 [4],IC50 [5],outcome [1],outcome [2],outcome [3],outcome [4],outcome [5]
O=C(/C=C\n1cnc(-c2cc(C(F)(F)F)cc(C(F)(F)F)c2)n1)NNc1cnccn1,1.66 µM (active),16.6 µM (active),4.17 µM (active),16.6 µM (active),14.8 µM (active),,,,,
Cc1ccc(-c2ccc3ncc4c(c3n2)n(C2CCN(C(=O)[C@H](C)O)CC2)c(=O)n4C)cn1,0.468 µM (active),0.186 µM (active),0.186 µM (active),0.372 µM (active),0.417 µM (active),,,,,
N#Cc1ccc(N(Cc2ccc(Br)cc2)n2cnnc2)cc1,,,,,,inactive,inactive,inactive,inactive,inactive
CN[C@@H]1[C@@H](O)[C@@H](O[C@@H]2[C@@H](O)[C@H](O[C@H]3O[C@H](CN)[C@@H](O)[C@H](O)[C@H]3O)[C@@H](N)C[C@H]2NC(=O)C(O)CN)OC[C@]1(C)O (stereo not given in full),,,,,,inactive,inactive,inactive,inactive,inactive
C[C@H]1CN(C[C@H](Cc2ccccc2)C(=O)NCC(=O)O)CC[C@@]1(C)c1cccc(O)c1,,,,,,inactive,inactive,inactive,inactive,inactive
Nc1ncnc(Nc2ccc(OCc3ccccc3)c(Cl)c2)c1/C=N/OCCN1CCOCC1,23.5 µM (active),16.6 µM (active),16.6 µM (active),18.6 µM (active),14.8 µM (active),,,,,
CO[C@@H]1COCC[C@@H]1N[C@@H]1CC[C@@](C(=O)N2CCc3ncc(C(F)(F)F)cc3C2)(C(C)C)C1,,,,,,inactive,inactive,inactive,inactive,inactive
Cc1c[nH]c2nc(Nc3ccc(N4CCN(C)CC4)c(F)c3)nc(-c3cccc(CC#N)c3)c12,2.35 µM (active),4.17 µM (active),4.17 µM (active),3.72 µM (active),3.32 µM (active),,,,,
COc1ccc(C(=O)N2CCN(c3ccc4c(c3)CCC(=O)N4)CC2)cc1OC,,,,,,inactive,inactive,inactive,inactive,inactive
Cc1ncsc1-c1ccc([C@H](C)NC(=O)[C@@H]2C[C@@H](O)CN2C(=O)[C@@H](NC(=O)COCCCOCCNC(=O)C[C@@H]2N=C(c3ccc(Cl)cc3)c3c(sc(C)c3C)-n3c(C)nnc32)C(C)(C)C)cc1,0.132 µM (active),0.209 µM (active),0.0742 µM (active),0.0525 µM (active),0.332 µM (active),,,,,
CCC(C)CNCC(=O)N1CCc2sccc2C1c1cccc(C)n1 (stereo not given),,,,,,inactive,inactive,inactive,inactive,inactive
O=C(O)CCCCN(CCc1ccccc1OCc1ccc(CCc2ccccc2)cc1)Cc1ccc(C(=O)O)cc1,,,,,,inactive,inactive,inactive,inactive,inactive
O=C(Nc1cc(Oc2cc(F)c(NC(=O)C3(C(=O)Nc4ccc(F)cc4)CC3)cc2F)ccn1)C1CC1,14.8 µM (active),13.2 µM (active),9.34 µM (active),13.2 µM (active),18.6 µM (active),,,,,
